Laboratory results from PubChem BioAssay (NCATS).
Values joined by “and” are separate entries in the source; they are usually repeats but may differ in a detail not shown here. Equal entries are not always repeated. Inconclusive results are not listed. Active and inactive are the calls of the source. Unless noted, the call rests on the fitted dose curve; in most records, active means well fitted curve in the direction sought with a large enough effect; inconclusive means small, poorly fitted or top-dose-only effect, or another doubt; inactive means no such curve, though single readings can be large; an effect the other way counts as inactive or inconclusive.

Assays:
[1] = qHTS assay for measurement of the activity of small molecule inhibitors on Zika virus induced Caspase-3 activity in human iPSC derived neural progenitor cells (hNPCs) (AID 1224857); further: nearly all actives have a fitted effect of over 65% in size
Summary of the method: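 In medium with heparin 2 ug/ml and cyclopamine 2 uM, hNPCs (350 cells/well) received compound for one hour and then Zika virus at 2 FFU/cell; caspase activity was measured by Caspase-Glo 3/7 luminescence 6 h post-infection.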

[2] = qHTS assay for measurement of the activity of small molecule inhibitors on Zika virus induced Caspase-3 activity in human astrocytoma cells (AID 1224859)
Summary of the method: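 A cell-based luminescent caspase-3/7 assay used SNB-19 cells infected with ZIKV (2 FFU/cell) for 6 h following 1 h compound pretreatment.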

[3] = P-glycoprotein substrates identified in KB-8-5-11 adenocarcinoma cell line, qHTS therapeutic library screen (AID 1346987); further: nearly all actives have a fitted effect of over 65% in size; further: potency means the concentration at half of the fitted maximal effect
Summary of the method: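 P-gp-mediated resistance screen: KB-8-5-11 cells treated 72 h with compounds in dose-response. CellTiter-Glo viability.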

[4] = qHTS of pediatric cancer cell lines to identify multiple opportunities for drug repurposing: Primary screen for TC32 cells (AID 1347089); further: nearly all actives have a fitted effect of over 60% in size; further: potency means the concentration at half of the fitted maximal effect
Summary of the method: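 In the primary qHTS, MIPE compounds were tested at 11 concentrations (0.78 nM to 46 µM) and NPC compounds at 8 (0.59 nM to 46 µM) on TC32 cells for 48 h. CellTiter-Glo luminescence gave viability.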

[5] = qHTS of pediatric cancer cell lines to identify multiple opportunities for drug repurposing: Primary screen for DAOY cells (AID 1347090); further: nearly all actives have a fitted effect of over 55% in size; further: potency means the concentration at half of the fitted maximal effect
Summary of the method: (§1)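 Cell viability, CellTiter-Glo luminescence; 500-1,000 cells/well, 8- or 11-point titration, 48 h compound exposure at 37 degrees C, 5% CO2. Controls: DMSO neutral, bortezomib 2.3 µM final as positive.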

[6] = qHTS of pediatric cancer cell lines to identify multiple opportunities for drug repurposing: Primary screen for A673 cells (AID 1347092); further: nearly all actives have a fitted effect of over 45% in size; further: potency means the concentration at half of the fitted maximal effect
Summary of the method: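 48 h compound exposure, A673, 500-1,000 cells/well, 37 degrees C/5% CO2. MIPE: 11-point, 0.78 nM-46 µM; NPC: 8-point, 0.59 nM-46 µM (final). Readout CellTiter-Glo luminescence after 15 min RT.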

[7] = qHTS of pediatric cancer cell lines to identify multiple opportunities for drug repurposing: Primary screen for SJ-GBM2 cells (AID 1347091); further: potency means the concentration at half of the fitted maximal effect
Summary of the method: as §1

[8] = Natriuretic polypeptide receptor (hNpr1) antagonism - Pilot counterscreen GloSensor control cell line (AID 1347045; calls by dose curve)
Summary of the method: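 This counterscreen uses HEK293 cells expressing the GIP/pGS-40F cGMP biosensor. Compound-treated cells are challenged with 50 uM sodium nitroprusside, and the luciferase signal is compared before and after stimulation.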

[9] = molecular target: Atrial natriuretic peptide receptor 2 (Homo sapiens) (UniProt P20594); assay: Natriuretic polypeptide receptor (hNpr2) antagonism - Pilot subtype selectivity assay (AID 1347050; calls by dose curve)
Chain of Atrial natriuretic peptide receptor 2 (Homo sapiens) (P20594 whole entry, looked up): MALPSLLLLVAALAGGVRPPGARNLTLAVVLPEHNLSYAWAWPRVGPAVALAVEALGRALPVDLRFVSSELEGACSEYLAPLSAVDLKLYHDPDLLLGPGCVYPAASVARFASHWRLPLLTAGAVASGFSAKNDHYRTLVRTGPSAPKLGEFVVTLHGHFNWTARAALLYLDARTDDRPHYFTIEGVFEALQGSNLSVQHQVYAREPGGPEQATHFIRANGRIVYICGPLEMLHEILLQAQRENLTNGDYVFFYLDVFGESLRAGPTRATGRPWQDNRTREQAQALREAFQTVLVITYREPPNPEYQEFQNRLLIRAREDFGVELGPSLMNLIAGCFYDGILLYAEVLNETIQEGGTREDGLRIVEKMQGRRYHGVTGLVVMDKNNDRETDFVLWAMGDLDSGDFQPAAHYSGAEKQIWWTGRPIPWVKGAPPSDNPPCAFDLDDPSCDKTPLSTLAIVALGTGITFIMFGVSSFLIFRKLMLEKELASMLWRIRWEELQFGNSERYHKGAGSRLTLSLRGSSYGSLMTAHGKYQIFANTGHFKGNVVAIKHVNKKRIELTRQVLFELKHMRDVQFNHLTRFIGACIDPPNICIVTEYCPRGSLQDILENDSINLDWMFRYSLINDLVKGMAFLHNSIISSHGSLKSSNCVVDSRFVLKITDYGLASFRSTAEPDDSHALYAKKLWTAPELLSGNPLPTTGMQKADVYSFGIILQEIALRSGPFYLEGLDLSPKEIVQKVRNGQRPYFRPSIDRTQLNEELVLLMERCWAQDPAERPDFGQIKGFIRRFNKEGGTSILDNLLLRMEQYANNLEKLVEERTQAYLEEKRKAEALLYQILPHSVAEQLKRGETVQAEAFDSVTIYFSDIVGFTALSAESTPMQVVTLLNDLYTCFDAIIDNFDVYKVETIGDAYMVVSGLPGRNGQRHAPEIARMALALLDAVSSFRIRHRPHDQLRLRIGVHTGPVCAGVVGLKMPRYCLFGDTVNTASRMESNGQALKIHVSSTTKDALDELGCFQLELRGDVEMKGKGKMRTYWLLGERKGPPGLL
Summary of the method: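 Pilot selectivity screen against hNpr2: HEK293 cGMP-sensor cells are treated with LOPAC1280 compounds, then with hNppC peptide at 1 nM final. The cGMP-driven luminescence change over 20 min at room temperature is the read-out.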

[10] = NS1 protein of Zika virus - qHTS assay to identify small molecule inhibitors in human HEK 293 cells (AID 1347053); further: nearly all actives have a fitted effect of over 55% in size
Summary of the method: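 HEK 293; 20 h pre-culture, 37 C/5% CO2; cpd 1 h pre-infection; ZIKV MR766, MOI = 0.5, 24 h, 37 C; TR-FRET NS1 readout (two anti-NS1 Abs); norm. to no-virus vs infected.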

[11] = molecular target: T1, Tyrosine-protein phosphatase non-receptor type substrate 1 (Homo sapiens) + Leukocyte surface antigen CD47 (Homo sapiens) (UniProt P78324+Q08722); assay: CD47-SIRPalpha protein protein interaction - LANCE assay qHTS validation (AID 1347057; active means well fitted curve in the direction sought with a large enough effect in the signal ratio, with a control signal flat, not every such curve was filed as active; the % refers to the signal ratio)
T1 sequence (P78324 whole entry, looked up): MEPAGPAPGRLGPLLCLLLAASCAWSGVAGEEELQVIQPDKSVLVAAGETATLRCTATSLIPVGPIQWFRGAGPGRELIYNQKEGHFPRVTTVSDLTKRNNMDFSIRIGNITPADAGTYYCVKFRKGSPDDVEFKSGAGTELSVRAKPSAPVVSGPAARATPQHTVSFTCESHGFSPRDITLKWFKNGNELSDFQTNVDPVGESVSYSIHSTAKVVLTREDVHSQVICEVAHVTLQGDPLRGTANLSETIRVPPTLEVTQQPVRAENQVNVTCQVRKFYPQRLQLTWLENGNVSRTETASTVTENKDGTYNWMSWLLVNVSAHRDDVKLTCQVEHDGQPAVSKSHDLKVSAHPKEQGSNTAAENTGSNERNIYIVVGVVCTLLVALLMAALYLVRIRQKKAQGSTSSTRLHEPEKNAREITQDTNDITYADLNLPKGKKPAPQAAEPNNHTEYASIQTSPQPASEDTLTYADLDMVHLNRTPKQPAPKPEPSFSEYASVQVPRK
T1 sequence (Q08722 whole entry, looked up): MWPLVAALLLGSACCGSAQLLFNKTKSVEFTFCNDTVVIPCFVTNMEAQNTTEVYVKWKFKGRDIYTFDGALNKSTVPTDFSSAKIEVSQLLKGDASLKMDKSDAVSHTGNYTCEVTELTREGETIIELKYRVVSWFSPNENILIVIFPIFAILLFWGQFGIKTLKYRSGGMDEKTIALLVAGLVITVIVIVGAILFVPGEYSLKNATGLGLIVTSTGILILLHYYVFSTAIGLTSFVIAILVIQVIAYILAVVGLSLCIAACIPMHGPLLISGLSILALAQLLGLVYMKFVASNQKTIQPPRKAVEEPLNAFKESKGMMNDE
Summary of the method: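 First, His-tagged CD47 and Eu-labelled anti-His antibody met the compound for 30 min; next, site-specifically biotinylated SIRPalpha was added for 30 min; finally streptavidin-APC was added before reading the TR-FRET ratio.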

[12] = molecular target: T1, Tyrosine-protein phosphatase non-receptor type substrate 1 (Homo sapiens) + Leukocyte surface antigen CD47 (Homo sapiens); assay: CD47-SIRPalpha protein protein interaction - Alpha assay qHTS validation (AID 1347059);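 further: bead proximity luminescence from CD47 binding SIRPalpha after compound preincubation with SIRPalpha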
Summary of the method: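 Binding is measured by AlphaScreen proximity: Ni-NTA acceptor beads capture His-CD47, streptavidin donor beads capture biotin-SIRPalpha. Each of three additions (SIRPalpha with compound, CD47, beads) incubates 30 min at room temperature protected from light.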

[13] = molecular target: Parathyroid hormone/parathyroid hormone-related peptide receptor (Homo sapiens) (UniProt Q03431); assay: qHTS for PTHR1 Agonists: Optimization Screen against the NCGC LOPAC library (AID 1347079);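 further: GloSensor cAMP luminescence in HEK-293 GP2 cells expressing human PTHR1 with IBMX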
Chain of Parathyroid hormone/parathyroid hormone-related peptide receptor (Homo sapiens) (Q03431 whole entry, looked up): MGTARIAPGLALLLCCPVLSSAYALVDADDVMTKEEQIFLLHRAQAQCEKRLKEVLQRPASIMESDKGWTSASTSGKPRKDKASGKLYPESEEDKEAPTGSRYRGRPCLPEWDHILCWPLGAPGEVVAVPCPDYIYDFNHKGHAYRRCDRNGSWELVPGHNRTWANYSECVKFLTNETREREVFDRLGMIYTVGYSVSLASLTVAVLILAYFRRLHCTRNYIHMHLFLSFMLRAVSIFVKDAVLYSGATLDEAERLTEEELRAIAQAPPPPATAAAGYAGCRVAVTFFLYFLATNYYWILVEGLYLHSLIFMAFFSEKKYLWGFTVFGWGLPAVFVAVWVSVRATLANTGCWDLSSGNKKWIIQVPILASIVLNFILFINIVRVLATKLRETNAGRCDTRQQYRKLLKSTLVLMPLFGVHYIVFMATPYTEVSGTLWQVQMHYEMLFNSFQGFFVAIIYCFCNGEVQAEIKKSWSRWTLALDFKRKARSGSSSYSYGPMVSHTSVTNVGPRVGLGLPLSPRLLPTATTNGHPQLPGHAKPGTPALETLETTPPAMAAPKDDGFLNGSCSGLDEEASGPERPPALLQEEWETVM
Summary of the method: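 Compounds were tested across a qHTS titration. PTHR1-expressing GP2 cells report cAMP rises via GloSensor luminescence after 1 hr compound exposure at 37C with IBMX present.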

[14] = qHTS profiling for inhibitors of Plasmodium falciparum (3D7) proliferation (AID 743322);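 further: infected erythrocytes exposed to compound for 72 h before lysis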; settings: P. falciparum 3D7 proliferation; at 28.7 µM (top of the series)
Summary of the method: (§2)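 Erythrocytes infected with P. falciparum (0.3% parasitemia, 2.5% hematocrit) incubated with compounds 72 h at 37 C, 5% CO2. Lysis with saponin/Triton buffer containing SYBR Green I, overnight at room temperature in the dark; DNA fluorescence (485/535 nm) normalised to 0.29 uM artemisinin and DMSO.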

[15] = qHTS profiling for inhibitors of Plasmodium falciparum (DD2) proliferation (AID 743323; call rule not given here); settings: lower = more inhibition; at 28.7 µM (top of the series)
Summary of the method: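 Parasite proliferation measured via DNA-dye fluorescence, as uninfected erythrocytes lack DNA. Cultures at 0.3% parasitemia and 2.5% hematocrit incubated 72 h with compound; signal scaled between vehicle and 0.29 uM artemisinin wells.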

[16] = qHTS profiling of the MIPE4 collection as inhibitors of Plasmodium falciparum (3D7) proliferation (AID 743344; call rule not given here); settings: P. falciparum 3D7 in erythrocytes, SYBR Green DNA fluorescence, 72 h; at 28.5 µM (top of the series) unless noted
Summary of the method: as §2

[17] = qHTS profiling of the MIPE4 collection as inhibitors of Plasmodium falciparum (DD2) proliferation (AID 743345; call rule not given here); settings: P. falciparum Dd2 in erythrocytes, SYBR Green DNA, 72 h; at 28.5 µM (top of the series) unless noted
Summary of the method: as §2

[18] = qHTS profiling of the MIPE4 collection as inhibitors of Plasmodium falciparum (DD2) proliferation (Rep 2) (AID 743346; call rule not given here); settings: P. falciparum Dd2 in erythrocytes, SYBR Green DNA, 72 h; at 28.5 µM (top of the series) unless noted
Summary of the method: as §2

[19] = qHTS profiling of the MIPE4 collection as inhibitors of Plasmodium falciparum (HB3) proliferation (AID 743347; call rule not given here); settings: P. falciparum HB3 in erythrocytes, SYBR Green DNA, 72 h; at 28.5 µM (top of the series) unless noted
Summary of the method: as §2

CO[C@@H]1[C@@H](OC)[C@H](C)[C@@](O)(CC(=O)O)O[C@H]1[C@H](C)[C@H]1O[C@@]2(CC[C@@](C)([C@H]3CC[C@@](C)([C@@H]4O[C@@H]([C@H]5O[C@](C)(O)[C@H](C)C[C@@H]5C)C[C@@H]4OC4C[C@H](OC)[C@@H](OC)[C@H](C)O4)O3)O2)C[C@H](O)[C@H]1C (some centres undefined)
inactive: Potency [1] | outcome [2]
active: Potency [3] 8.2 µM | Potency [4] 1.87 µM | Potency [5] 3.35 µM | Potency [6] 4.22 µM

C[C@@]12CCC[C@H]1[C@@H]1CC[C@H]3C[C@@H](O)CC[C@]3(C)[C@H]1CC2
inactive: Potency [1] | outcome [2] | Potency [3] | Potency [4] | Potency [5] | Potency [7]

O=C1NC(c2cccc([N+](=O)[O-])c2)=CCN1c1ccccc1O
inactive: Potency [1] | outcome [2] | Potency [8] | Potency [9] | Potency [10] | outcome [11] | Potency [12] | outcome [13]

CC(=O)OCC(=O)[C@@]1(O)CCC2C3CCC4=CC(=O)CC[C@]4(C)C3[C@@H](O)C[C@@]21C (some centres undefined)
inactive: Potency [1] | outcome [2] | Potency [3] | Potency [10] | Potency [4] | Potency [5] | Potency [7] | Potency [6]

CCCC(=O)c1cc(O)c(O)cc1O
inactive: Potency [1] | outcome [2] | Potency [3] | Potency [10] | Potency [4] | Potency [5]
active: Potency [6] 12.2 µM

CC(=O)Nc1c(I)c(NC(C)=O)c(I)c(C(=O)O)c1I
inactive: Potency [1] | outcome [2] | Potency [3] | Potency [10] | Potency [4] | Potency [5] | Potency [6]

CO/N=C(/C(=O)N[C@@H]1C(=O)N2C(C(=O)OCOC(=O)C(C)(C)C)=C(C)CS[C@H]12)c1csc(N)n1
inactive: Potency [1] | outcome [2] | Potency [3] | Potency [10] | Potency [4] | Potency [5] | Potency [7] | Potency [6]

Nc1c(NC/C=C\COc2cc(CN3CCCCC3)ccn2)c(=O)c1=O
inactive: Potency [1] | outcome [2] | Potency [3] | Potency [4] | Potency [5] | Potency [7] | Potency [6]

OC1(c2ccc(Cl)c(C(F)(F)F)c2)CCN(CCCC(c2ccc(F)cc2)c2ccc(F)cc2)CC1
active: Potency [3] 23.1 µM and 20.6 µM | Potency [4] 16.7 µM | Potency [6] 10.6 µM
inactive: Potency [1] | outcome [2]

COc1ccccc1OCC1CNC(=O)O1 (centres undefined)
inactive: Potency [1] | outcome [2] | Potency [3] | Potency [10] | Potency [4] | Potency [5] | Potency [7] | Potency [6]

Cc1ncc(CO)c(CO)c1O
inactive: Potency [1] | outcome [2] | Potency [3] | Potency [10] | Potency [4] | Potency [5] | Potency [6]

OCCc1ccccc1
inactive: Potency [1] | outcome [2] | Potency [3] | Potency [10] | Potency [4] | Potency [5] | Potency [7] | Potency [6]

Oc1ccc(CCNCCCCCCNCCc2ccccc2)cc1O
inactive: Potency [1] | outcome [2] | Potency [3] | Potency [10] | Potency [5]

Nc1ccc2cc3ccc(N)cc3nc2c1
active: Potency [3] 14.6 µM | Potency [5] 26.6 µM | Potency [6] 13.3 µM
inactive: Potency [1] | outcome [2]

CCCCCC[C@@H](CCC)C(=O)O
inactive: Potency [1] | outcome [2] | Potency [3] | Potency [10] | Potency [4] | Potency [5] | Potency [7] | Potency [6]

O=C(Nc1ccc(Cl)cc1)Nc1ccc(Cl)c(C(F)(F)F)c1
active: Potency [3] 20.6 µM | Potency [5] 13.3 µM | Potency [7] 3.35 µM | Potency [6] 21.1 µM
inactive: Potency [1] | outcome [2]

OC[C@]1(O)OC[C@@H](O)[C@H](O)[C@@H]1O
inactive: Potency [1] | outcome [2] | Potency [3] | Potency [10] | Potency [4] | Potency [7] | Potency [6]

CN(C(=O)C(Cl)Cl)c1ccc(OC(=O)c2ccco2)cc1
inactive: Potency [1] | outcome [2] | Potency [3] | Potency [10] | Potency [4] | Potency [5] | Potency [6]

CC[N+](CC)(CC)CCOC(=O)C(C1CCCC1)C1CCCC1
inactive: Potency [1] | outcome [2] | Potency [3] | Potency [4] | Potency [5] | Potency [7]

C[C@]12CCC(=O)C=C1CC[C@@H]1[C@@H]2[C@@H](O)C[C@@]2(C)[C@H]1CC[C@]2(O)C(=O)COC(=O)CCC(=O)O
inactive: Potency [1] | outcome [2] | Potency [3] | Potency [10] | Potency [4] | Potency [5] | Potency [7] | Potency [6]

O=C(Nc1ccc(S(=O)(=O)N2CCOCC2)cc1)c1cc(Cl)ccc1NS(=O)(=O)c1ccc(Cl)s1
inactive: Potency [1] | outcome [2] | Potency [3] | Potency [10] | Potency [4] | Potency [5] | Potency [6]

Cc1nc([N+](=O)[O-])cn1-c1ccc([N+](=O)[O-])cc1
inactive: Potency [1] | outcome [2] | Potency [3] | Potency [10] | Potency [4] | Potency [5] | Potency [7] | Potency [6]

CCCCC(CC)COC(=O)c1ccccc1C(=O)O (centres undefined)
inactive: Potency [1] | outcome [2] | Potency [3] | Potency [10] | Potency [4] | Potency [5] | Potency [7] | Potency [6]

O=C(Nc1ccc(Cl)cc1)Nc1ccc(Cl)c(Cl)c1
-0.0718%: activity, percent of control [15]
active: Potency [3] 6.51 µM | Potency [7] 11.9 µM
inactive: Potency [1] | outcome [2] | Potency [10]
-1.23%: remaining parasite growth % (stronger effect = lower value) [14]

Nc1cccc2c(N)cccc12
active: Potency [6] 24.3 µM
inactive: Potency [1] | outcome [2] | Potency [3] | Potency [10] | Potency [5] | Potency [7]

CC(NCCC(c1ccccc1)c1ccccc1)c1ccccc1 (centres undefined)
active: Potency [3] 16.4 µM
inactive: Potency [1] | outcome [2]
9.45%: parasite growth, % of DMSO control [16]
16.7%: parasite growth, % of control (lower = inhibition) [18]
9.26%: parasite growth remaining, % of DMSO control (lower = more inhibition) [17]
3.07%: growth, % of control [19]

CCCCCC(=O)O[C@]1(C(C)=O)CC[C@H]2[C@@H]3CCC4=CC(=O)CC[C@]4(C)[C@H]3CC[C@@]21C
active: Potency [3] 10.3 µM | Potency [5] 21.1 µM
inactive: Potency [1] | outcome [2] | Potency [4]

CC(C)(C)C(O)/C=C/c1ccc2c(c1)OCO2 (centres undefined)
inactive: Potency [1] | outcome [2] | Potency [3] | Potency [10] | Potency [4] | Potency [5] | Potency [7] | Potency [6]
